# Screening results: PubChem BioAssay, several laboratories
# In the library only some 1.1% were active in any assay of this set; here they are far more common.
# HTR5A inv ag: HTR5A inverse agonists in luminescence cell assay, primary screen, counter-screen for OPRM1-OPRD1 heterodimer inverse agonist project, full-deck HTS; 5-hydroxytryptamine receptor 5A (Homo sapiens), P47898; HTR5A cell line, inverse agonism; inhibition, % at 9.3 µM; 340,000 compounds, 0.083% hits; AID 504634, 2011; in the data active = inhibition mostly above about 23%, no sharp cut-off; inactive = mostly below about 18%;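 also: 0% = cells with DMSO and 100% = no-cell wells with DMSO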
# Target sequence (P47898 whole entry, looked up): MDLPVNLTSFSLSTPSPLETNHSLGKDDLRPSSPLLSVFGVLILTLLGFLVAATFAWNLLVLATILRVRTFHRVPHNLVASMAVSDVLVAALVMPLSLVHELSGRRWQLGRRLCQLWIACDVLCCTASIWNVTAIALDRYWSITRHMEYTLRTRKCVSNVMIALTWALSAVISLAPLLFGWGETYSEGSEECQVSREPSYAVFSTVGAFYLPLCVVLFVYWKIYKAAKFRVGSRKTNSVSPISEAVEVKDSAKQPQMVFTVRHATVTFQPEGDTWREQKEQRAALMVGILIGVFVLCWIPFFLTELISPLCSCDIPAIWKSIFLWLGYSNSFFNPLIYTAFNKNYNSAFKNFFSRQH
# MOR-DOR ag-1: agonists of OPRM1-OPRD1 heterodimerization, primary screen, cell-based, luminescence | 340,000 compounds, 0.3% hits | Mu-type opioid receptor (Homo sapiens) + Delta-type opioid receptor (Homo sapiens), … | activation, % at 9.3 µM | AID 504326, 2011 | cells;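 also: 0% = vehicle-treated cells and 100% = reference agonist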
# MOR-DOR inv ag: inverse agonists of MOR-DOR heterodimerization, primary screen, cell-based, luminescence. Mu-type opioid receptor (Homo sapiens) + Delta-type opioid receptor (Homo sapiens), …. 340,000 compounds, 0.21% hits. inhibition, % at 9.3 µM. AID 504357, 2011. cell-based MOR-DOR heterodimer luminescence, inverse agonism; in the data active = inhibition above about 22%, passing the limit was not always enough;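 also: 0% = cells with DMSO and 100% = wells without cells with DMSO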
# HTR5A ag ctr: HTR5A agonists in luminescence cell assay, primary screen, counter-screen for OPRM1-OPRD1 heterodimer agonist project, full-deck HTS | 5-hydroxytryptamine receptor 5A (Homo sapiens), P47898 | cell-based | activation, % at 9.3 µM | 340,000 compounds, 0.61% hits | AID 504692, 2011; in the data active = activation mostly above about 9.5%, no sharp cut-off; inactive = mostly below about 7.6%;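 also: 0% = cells with vehicle only and 100% = reference agonist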
# Bfl-1 A1 inh: caspase 3/7 activation in MEF A1-2A-BIM cells, primary screen, A1 inhibitor project, cell-based, luminescence, HTS; Caspase-Glo 3/7 luminescence, 3 h; percent of clofoctol response, vehicle zero; caspase activation, % (no concentration beside the values); 330,000 compounds, 0.066% hits; AID 2462, 2010;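 active = over half of replicate activation scores above 10%, or exactly half above 10 with the replicate mean above 10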
# MOR-DOR ag-2: OPRM1-OPRD1 heterodimerization promoters, counter-screen for HTR5A agonist project, cell-based, luminescence. shares compounds with HTR5A ag ctr. U2OS counter-screen cells, complementation luminescence, 3 h. activation, % at 9.3 µM. 800 compounds, 13% hits. AID 504913, 2011
# HTR5A ag confirm: HTR5A agonists, retest of hits, confirmation, cell-based, luminescence | shares compounds with HTR5A ag ctr | HTR5A agonist cell assay | activation, % at 9.3 µM | 800 compounds, 17% hits; in the data active = activation above about 17%;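 also: 0% = cells with vehicle only and 100% = full reference agonist response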
# * = called active by the depositor; ? = inconclusive; nt = no result shown; ! = a repeat was not active. Rule as the data show it, unless noted: active = activation above about 18%; inactive = the rest.
SMILES,HTR5A inv ag,MOR-DOR ag-1,MOR-DOR inv ag,HTR5A ag ctr,Bfl-1 A1 inh,MOR-DOR ag-2,HTR5A ag confirm
O=c1[nH]c(C2CCN(S(=O)(=O)c3ccc(C(F)(F)F)cc3)CC2)nc2c1nnn2Cc1ccc(F)cc1,-50,0,-1,18*,1,6,4
O=C(CCCCCn1c(=S)[nH]c2ccc(N3CCOCC3)cc2c1=O)NCc1ccccc1Cl,-12,7,-35,0,2,nt,nt
COc1cc(NC(=O)[C@@H]2CCCN(S(=O)(=O)c3cccc4cccnc34)C2)cc(OC)c1OC,-8,0,-3,0,0,nt,nt
CC1(C)CSC(=NCCc2ccccc2)N1,-6,-3,16,-2,0,nt,nt
CCOC(=O)C1(Cc2cccc(OC)c2)CCCN(Cc2cc(C(C)C)n[nH]2)C1 (centres undefined),-20,0,-1,16*,0,3,38*
O=C(CSc1ccccc1)NCC1(N2CCCCC2)CCCCC1,-8,-1,6,17*,-1,23*,6
CSc1ccccc1C(=O)NCC(c1ccco1)N(C)C (centres undefined),-24,-1,5,8,0,nt,nt
COc1cccc(Nc2nc(CC(C)=O)ns2)c1,-51,-2,10,19*,0,0,2
Fc1ccc(C(c2nnnn2C2CCCC2)N2CCN(Cc3ccccc3)CC2)cc1 (centres undefined),-40,-1,3,18*,nt,6,1
Cc1ccc2oc(=O)c3cnn(CC(=O)NC4CCCCC4C)c3c2c1 (centres undefined),-54,0,-2,21*,1,1,0
Cc1ccc(-c2csc(Cc3nc(-c4cc5ccccc5oc4=O)cs3)n2)cc1,2,3,-18,-1,-1,nt,nt
COc1ccc(C(=O)NCCS(=O)(=O)NC(C)c2ccccc2)cc1 (centres undefined),-26,-1,5,8,0,nt,nt
O=C(Nc1ccc(Oc2cccc(C(F)(F)F)c2)nc1)c1ccco1,-31,1,-7,5,1,nt,nt
CC(C)c1ccc(-c2nnn(Cc3nc4ccccc4s3)n2)cc1,2,4,-18,21*,0,3,1
O=C(CCCCCn1c(=S)[nH]c2ccc(N3CCOCC3)cc2c1=O)NCCc1ccccc1,-37,1,-4,15,0,nt,nt
O=C1OCCC1Sc1nnc(-c2ccccc2Cl)n1Cc1ccccc1 (centres undefined),-20,2,-10,7,0,nt,nt
COCCCNC(=O)/C=C/c1cccc(Cl)c1,3,0,0,0,0,nt,nt
CCC1Nc2ncnc(N3CCOCC3)c2N(Cc2ccc(C)cc2)C1=O (centres undefined),17,-1,8,3,1,nt,nt
O=C(CN1C(=O)CSc2ccc(S(=O)(=O)N3CCCCC3)cc21)NCc1cccnc1,3,-2,13,-1,?,nt,nt
Cc1ccc(Cn2nnc3c(=O)[nH]c(C4CCN(S(=O)(=O)c5ccc(C)cc5)CC4)nc32)cc1,-9,0,-2,1,0,nt,nt
OC(CNCCc1ccccc1)COc1ccc(OCC(O)CNCCc2ccccc2)cc1 (centres undefined),2,-1,7,-3,0,nt,nt
Cc1ccc(Cn2c(C3CCCN3c3nc(-c4cc(Cl)c(N)c(Cl)c4)cs3)nc3cc(Cl)c(Cl)cc32)cc1 (centres undefined),-4,-2,10,-1,1,nt,nt
CCOc1ccc(N(CC(=O)NCc2ccc(OC)cc2)S(=O)(=O)c2c(C)[nH]c(=O)[nH]c2=O)cc1,10,-1,6,-3,1,nt,nt
CSc1cc(-c2ccc(Cl)cc2)[nH]c(=O)c1C#N,15,-1,4,17*,0,0,-2
O=C(OCC12CC3CC(CC(C3)C1)C2)c1ccc(NCc2cc(O)ccc2O)cc1,-67,11,-54,17*,nt,44*,4
SMILES,HTR5A inv ag,MOR-DOR ag-1,MOR-DOR inv ag,HTR5A ag ctr,Bfl-1 A1 inh,MOR-DOR ag-2,HTR5A ag confirm
COc1ccc(NC(=O)CN(C)C(=O)C2CC(=O)N(c3cccc4ccccc34)C2)cc1 (centres undefined),-40,1,-3,16*,nt,0,-2
CC(=O)C1=C(O)C(=O)N(Cc2cccnc2)C1c1ccccc1 (centres undefined),-24,0,3,-8,0,nt,nt
COc1ccccc1C(CNC(=O)c1cccc(S(=O)(=O)Nc2ccc(C)cc2)c1)N1CCCC1 (centres undefined),-93,-2,9,25*,0,2,34*
O=C(c1ccc(Cl)c(S(=O)(=O)N2CCCC2)c1)N1CCN(c2ncccn2)CC1,-55,-3,17,20*,-1,2,0
CCc1ccc(C2C3=C(CCCC3=O)OC3=C2C(=O)CCC3)cc1,15,4,-29,-6,0,nt,nt
COc1cccc(NC(=O)CN(C)C(=O)c2c(-c3ccccc3)noc2C)c1,1,-4,16,-1,0,nt,nt
CCOc1cc(N2CCOCC2)c(OCC)cc1NC(=O)c1cc(-c2ccco2)nc2ccccc12,-24,15,-87,24*,0,96*,8
c1ccc(Nc2ccccc2Nc2ccccn2)nc1,12,2,-13,2,0,nt,nt
CC(=O)N1CCN(c2nnc(-c3ccccc3)c3ccccc23)CC1,-5,-1,5,1,0,nt,nt
O=C(NCCc1ccc(Cl)cc1)C1CCC(=O)N1Cc1ccc(F)cc1 (centres undefined),-49,-2,11,17*,0,0,0
O=C1C(Cl)=C(N2CCOCC2)C(=O)N1c1cccc(C(F)(F)F)c1,-10,0,-2,14*,-2,2,6
Cc1ccc2nc(-c3ccccc3O)c(Nc3ccc4c(c3)OCCO4)n2c1,-54,0,1,20*,-1,4,37*
CCC(C)(C)C1CCC2(CC1)NC(=O)N(CC(=O)NCCc1c[nH]c3ccccc13)C2=O (centres undefined),-52,1,-4,19*,-2,2,8
O=C1c2ccccc2C(=O)N1CCOc1ccccc1Cl,-5,-2,12,-2,-3,nt,nt
COc1ccc(C)cc1NC(=O)CN1CCN(S(=O)(=O)c2ccc(Cl)cc2)CC1,10,-3,11,2,0,nt,nt
COc1ccc(S(=O)(=O)N2CCN(Cc3cc(=O)n4ccccc4n3)CC2)cc1,-40,1,-4,16*,0,1,-2
Cc1ccc(SCCC(=O)Nc2ccccc2C(=O)NC(C)C)cc1,-42,-1,5,17*,0,3,-2
O=c1[nH]c2cccnc2n1Cc1ccco1,-4,-1,7,0,1,nt,nt
CCCCCCCCCCCCCCCC[n+]1cccc2ccccc21,-36,15,-74,20*,1,494*,7
Cc1ccc(C(=O)Nc2ccc(S(=O)(=O)N3CCN(C)CC3)cc2)o1,4,-3,14,-1,0,nt,nt
